Assay [1] can be described thus: growth inhibition of DIPG glioma cells, dose response, cell-based, SU-DIPG-XVII, MIPE5.0, CellTiter-Glo, qHTS (AID 1347060; cut-off not given, nearly all actives have AC50 up to about 26 µM;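 for AC50: cells exposed to compound for 48 hours before viability readout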). The following applies: SU-DIPG-XVII viability, CellTiter-Glo ATP luminescence. A general note: ATP-based viability assays read luminescence as a measure of living cells.
Assay [2] is described as follows: growth inhibition of DIPG glioma cells, dose response, cell-based, SU-DIPG-IV, MIPE4.0, CellTiter-Glo, qHTS (AID 1347063; cut-off not given, nearly all actives have AC50 up to about 30 µM;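 note: compound exposure lasted 48 hours before the viability readout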). The following applies: SU-DIPG-IV viability, CellTiter-Glo ATP luminescence.
Assay [3] is described as follows: viability loss in pontine glioma line – cell-based, SU-DIPG-XXV, MIPE5.0, CellTiter-Glo, qHTS, dose response (AID 1347065; cut-off not given, nearly all actives have AC50 up to about 26 µM;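 note: cells exposed to compound for 48 hours before ATP readout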). Conditions: CellTiter-Glo ATP luminescence.
Assay [4] can be described thus: JHH-DIPG-1 glioma cell viability, MIPE5.0 library, CellTiter-Glo luminescence, qHTS (AID 1347067; cut-off not given, nearly all actives have AC50 up to about 26 µM;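 note: cells exposed to compound for 48 hours before readout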). Conditions: JHH-DIPG-1 glioma viability, CellTiter-Glo ATP luminescence.
Assay [5] can be described thus: SU-DIPG-XXV glioma cell viability, MIPE5.0 library, qHTS (AID 1347068; cut-off not given, nearly all actives have IC50 up to about 30 µM). On the technique in general: qHTS replaces the single test concentration by a dilution series.
A short description of assay [6]: ovarian cancer cell viability with rucaparib, profiling panel, oncology-focused library, rucaparib conditional (AID 1508598). Conditions: patient-derived ovarian cancer cells, CellTiter-Glo viability, 144 h, stronger effect = lower value.
Assay [7] in a line: SU-DIPG-VI glioma cell viability, MIPE4.0 library, CellTiter-Glo luminescence, qHTS (AID 1347066; cut-off not given, nearly all actives have AC50 up to about 30 µM;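 note: cells exposed to compound for 48 hours before readout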). Conditions: CellTiter-Glo ATP luminescence.
The nature of assay [8]: modifiers of HSF1 nuclear foci, imaging, Selleck Cancer Library (AID 1347162; in the data active = plate-normalised HSF1 focus index below about 0.46). Conditions: human cells, at 10 µM; SSMD: measured here: HSF1 foci SSMD mean; cell count: measured here: cell number; plate-normalised HSF1 focus index: stronger effect = lower value.
Assay [9] in a line: growth inhibition of DIPG glioma cells, dose response, cell-based, SU-DIPG-XIII, MIPE5.0, CellTiter-Glo, qHTS (AID 1347064; cut-off not given, nearly all actives have AC50 up to about 23 µM;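 note: cells exposed to compound for 48 hours before the viability read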). The following applies: SU-DIPG-XIII viability, CellTiter-Glo ATP luminescence.

Inconclusive results are not listed. Active and inactive are the calls of the source.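 Rule for the calls, unless noted: active = normalized viability below 100% at a tested concentration; inactive = the rest.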

As usually defined, the AC50 is the concentration giving half of the maximal activity seen. A word on the viability: it is a read-out of living cells in per cent, often relative to untreated cells. `O=C(CCCCCCC(=O)Nc1ccc([C@H]2O[C@@H](CSc3nc(-c4ccccc4)c(-c4ccccc4)o3)C[C@@H](c3ccc(CO)cc3)O2)cc1)NO`: the result in assay [1], in [3], in assay [4] and in [5] was inactive. The AC50 in assay [2] is 13.2 µM (active). For the same compound, the viability was 114% (inactive) in assay [6] (at 0.000305 µM, OCI-C5x cells, with rucaparib 10 µM, 100% = cells with rucaparib alone); 141% (inactive) in assay [6] (at 0.000305 µM, OCI-C5x cells, without rucaparib); 97.6% (active) in assay [6] (at 0.000305 µM, OCI-P5x cells, with rucaparib 20 µM, 100% = cells with rucaparib alone); 111% (inactive) in assay [6] (at 0.000305 µM, OCI-P5x cells, without rucaparib); 112% (inactive) in assay [6] (at 0.00122 µM, OCI-C5x cells, with rucaparib 10 µM, 100% = cells with rucaparib alone); 131% (inactive) in [6] (at 0.00122 µM, OCI-C5x cells, without rucaparib). For the same compound, the viability in assay [6] (at 0.00122 µM, OCI-P5x cells, with rucaparib 20 µM, 100% = cells with rucaparib alone) is 90.6% (active); in [6] (at 0.00122 µM, OCI-P5x cells, without rucaparib) it was 114% (inactive); in assay [6] (at 0.00488 µM, OCI-C5x cells, with rucaparib 10 µM, 100% = cells with rucaparib alone), 115% (inactive); in assay [6] (at 0.00488 µM, OCI-C5x cells, without rucaparib), 132% (inactive); in assay [6] (at 0.00488 µM, OCI-P5x cells, with rucaparib 20 µM, 100% = cells with rucaparib alone), 90% (active); in assay [6] (at 0.00488 µM, OCI-P5x cells, without rucaparib), 108% (inactive). Further, the viability is 112% (inactive) in assay [6] (at 0.0195 µM, OCI-C5x cells, with rucaparib 10 µM, 100% = cells with rucaparib alone); 130% (inactive) in assay [6] (at 0.0195 µM, OCI-C5x cells, without rucaparib); 72% (active) in assay [6] (at 0.0195 µM, OCI-P5x cells, with rucaparib 20 µM, 100% = cells with rucaparib alone); 79.1% (active) in [6] (at 0.0195 µM, OCI-P5x cells, without rucaparib); 112% (inactive) in assay [6] (at 0.0781 µM, OCI-C5x cells, with rucaparib 10 µM, 100% = cells with rucaparib alone); 139% (inactive) in assay [6] (at 0.0781 µM, OCI-C5x cells, without rucaparib). Further, the viability in assay [6] (at 0.0781 µM, OCI-P5x cells, with rucaparib 20 µM, 100% = cells with rucaparib alone) was 102% (inactive); in [6] (at 0.0781 µM, OCI-P5x cells, without rucaparib) it was 106% (inactive); in assay [6] (at 0.313 µM, OCI-C5x cells, with rucaparib 10 µM, 100% = cells with rucaparib alone), 116% (inactive); in assay [6] (at 0.313 µM, OCI-C5x cells, without rucaparib), 137% (inactive); in assay [6] (at 0.313 µM, OCI-P5x cells, with rucaparib 20 µM, 100% = cells with rucaparib alone) it was 104% (inactive); in [6] (at 0.313 µM, OCI-P5x cells, without rucaparib) it was 109% (inactive). Besides, the viability is 110% (inactive) in [6] (at 1.25 µM, OCI-C5x cells, with rucaparib 10 µM, 100% = cells with rucaparib alone); 139% (inactive) in assay [6] (at 1.25 µM, OCI-C5x cells, without rucaparib); 106% (inactive) in assay [6] (at 1.25 µM, OCI-P5x cells, with rucaparib 20 µM, 100% = cells with rucaparib alone); 116% (inactive) in [6] (at 1.25 µM, OCI-P5x cells, without rucaparib); 128% (inactive) in [6] (at 5 µM, OCI-C5x cells, with rucaparib 10 µM, 100% = cells with rucaparib alone); 158% (inactive) in [6] (at 5 µM, OCI-C5x cells, without rucaparib). For the same compound, the viability in assay [6] (at 5 µM, OCI-P5x cells, with rucaparib 20 µM, 100% = cells with rucaparib alone) is 21.1% (active); in [6] (at 5 µM, OCI-P5x cells, without rucaparib), 108% (inactive).
Regarding `Clc1ccc2ncc(-c3cccc(NC4CNC4)n3)n2c1`, the compound was called inactive in assay [1], in assay [4] and in assay [5]. The AC50 in assay [2] was 26.4 µM (active).
For `CC[C@@H]([C@H](C)O)n1ncn(-c2ccc(N3CCN(c4ccc(OCC5CO[C@@](Cn6cncn6)(c6ccc(F)cc6F)C5)cc4)CC3)cc2)c1=O` (some centres not stated), the AC50 in assay [1] is 18.6 µM (active); in assay [2] it was 14.8 µM (active). For the same compound, the compound was classed as inactive in assay [7].
Regarding `CC(C)=CCC/C(C)=C/CC/C(C)=C/CSc1ccccc1C(=O)O`, in [1], the compound was called inactive. In addition, in assay [2], the AC50 was 0.526 µM (active). The result in [4] was inactive. For the same compound, in [5], the compound was called inactive. Also, in assay [8], the SSMD came to 2.56, the cell count was 6790 and the plate-normalised HSF1 focus index was 1.15 (inactive).
Consider `N#C/C(=C1/Nc2ccccc2S1)c1ccnc(OCc2ccc(CN3CCOCC3)cc2)n1`, for which the AC50 in assay [1] was 14.8 µM (active); in assay [2] it was 0.0209 µM (active); in [9], 14.8 µM (active); in assay [7], 0.743 µM (active); in assay [4], 20.9 µM (active).
In the case of `N#Cc1c(N)nc(N)nc1N[C@H](c1nc2c(F)ccc(Cl)c2c(=O)n1-c1cccnc1)C1CC1`, the AC50 is 18.6 µM (active) in assay [1], 13.2 µM (active) in assay [9] and 11.8 µM (active) in assay [3].
`CCOc1cc(C(C)(C)C)ccc1C1=N[C@@](C)(c2ccc(Cl)cc2)[C@@](C)(c2ccc(Cl)cc2)N1C(=O)N1CCN(CC(=O)N2CCOCC2)CC1`: the figures for the AC50 in [1], in assay [9] and in assay [3] were 11.5 µM (active), 14.5 µM (active) and 10.3 µM (active), respectively.

These data come from PubChem BioAssay.
